In experiment [1] the target is Aldehyde dehydrogenase, mitochondrial (Homo sapiens) (UniProt P05091). As to the kind of experiment: qHTS for Inhibitors of the Aldehyde Dehydrogenase Family (ALDH2) Primary screen (AID 2061308). Note: nearly all actives have a fitted effect of over 55% in size. On the technique in general: In qHTS, concentration-response curves come from the screen itself.
The target in experiment [2] is Retinaldehyde dehydrogenase 3 (Homo sapiens) (UniProt P47895). As to the kind of experiment: qHTS for Inhibitors of the Aldehyde Dehydrogenase Family (ALDH1A3) Primary screen (AID 2061315).

These results are taken from PubChem BioAssay (NCATS).

Results filed as inconclusive are left out. A call without a number means that no potency is given here. The source made the active and inactive calls. Calls come from the whole dose curve; as a rule, active = well fitted curve in the direction sought with a large enough effect; inconclusive = small, poorly fitted or top-dose-only effect, or another doubt; inactive = no such curve, though single readings can be large; an effect the other way counts as inactive or inconclusive.

Take `COc1cccc(OC)c1C1=Nn2c(nnc2-c2ccccc2O)SC1`: the Potency entry in experiment [1] and in experiment [2] was “inactive” each time.
As for `Cc1ccc(OCCn2c(CCNC(=O)c3ccsc3)nc3ccccc32)cc1`, the Potency entry in experiment [1] and in experiment [2] was “inactive” each time.
Take `NC(=O)c1ccc(O)c2ncccc12`: the Potency result in experiment [1] and in experiment [2] was “inactive” each time.
Consider `c1csc(CCNc2ncnc3ccc(-c4ccc5c(c4)OCO5)cc23)c1`, for which the Potency result in experiment [1] and in experiment [2] was “inactive” in each case.
For `Cc1nc(NCc2ccccc2)c2nc(-c3ccccc3)n(CCCN3CCCCC3C)c2n1` (stereo not given), the Potency entry in experiment [1] and in experiment [2] was “inactive” in each case.
On to `c1nc(NCCc2cnc[nH]2)c2cc(-c3ccc4c(c3)OCO4)ccc2n1`, for which the Potency result in experiment [1] and in experiment [2] was “inactive” throughout.
With `Cc1nc(C)c(-c2ccc3ncnc(N(C)Cc4sccc4C)c3c2)s1`, the Potency entry in experiment [1] and in experiment [2] was “inactive” each time.
`O=C(Nc1ccc(Cl)c(C(F)(F)F)c1)Nc1nnc(-c2ccncc2)s1`: the Potency entry in experiment [1] and in experiment [2] was “inactive” throughout.
As to `Cc1ccc(S(=O)(=O)Nc2ccccc2C(=O)Nc2ccc(-c3ccccc3)nc2)cc1`, the Potency entry in experiment [1] and in experiment [2] was “inactive” throughout.
For the compound `N#Cc1cc(NC(=O)Nc2nnc(-c3ccncc3)s2)ccc1F`, the Potency entry in experiment [1] and in experiment [2] was “inactive” throughout.
In the case of `O=C(Nc1nnc(COc2ccc(Cl)cc2)s1)c1cccs1`, the Potency entry in experiment [1] and in experiment [2] was “inactive” throughout.
For `CC1(C)CCc2cc(S(=O)(=O)N3CCN(S(=O)(=O)c4c(F)cccc4F)CC3)ccc2O1`, the Potency entry in experiment [1] and in experiment [2] was “inactive” in each case.
As to `Nc1cc(-c2nc(Nc3ccc(F)c(F)c3)c3ccccc3n2)ccn1`, the Potency result in experiment [1] and in experiment [2] was “inactive” throughout.
`C/C=C\C1=CCCC1Nc1ncnc2ccc(-c3c(C)noc3C)cc12` (stereo not given): the Potency entry in experiment [1] and in experiment [2] was “inactive” each time.
As for `Cc1ccc(OCCn2c(CCNC(=O)c3ccc(C(F)(F)F)cc3)nc3ccccc32)cc1`, the Potency result in experiment [1] and in experiment [2] was “inactive” throughout.
